Here are results for 6 molecules from PubChem BioAssay (NCI).

Values joined by “and” are separate entries in the source; they are usually repeats but may differ in a detail not shown here. Equal values may be shown once. This is part of a sample that, as a whole, favours compounds with a hit. Of some 83,000 tested, about 20% had one in any assay.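 Each cell line was grown in a 96-well plate and treated with one concentration of compound for 48 hours. Values below 10 were considered active.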 Active and inactive are the calls of the source.

Among the test systems are NCI-H23 lung; NCI-H226 lung; NCI-H322M lung; HOP-62 NSCLC; NCI-H460 lung; HOP-92 NSCLC; NCI-H522 lung; A549/ATCC NSCLC; 786-0 renal; COLO 205 colon; DU-145 prostate; K-562 leukemia; MALME-3M melanoma; MDA-MB-231 breast; RXF 393 renal; SF-268 CNS; SF-295 CNS; SF-539 CNS; UACC-257 melanoma; M14 melanoma.
Test in all cases: NCI-60 one-dose screen, 48 h (100 = growth as untreated, 0 = no growth, -100 = all killed)
Details in all cases: 10 µM unless noted

In the case of `CCCCCCCCCCCCCCCC[N+](C)(C)CCN(Cc1ccc(OC)cc1)c1ncccn1`, the growth with NCI-H23 lung is 41.5% (inactive); in the test on NCI-H226 lung it was 48.3% (inactive) and 60.2% (inactive); with NCI-H322M lung, -81.8% (active) and 74.2% (inactive); in the test with HOP-62 NSCLC, -100% (active) and 65.2% (inactive); in the test with NCI-H460 lung, -84.1% (active) and 67.4% (inactive); with HOP-92 NSCLC it was -66.1% (active) and 15.6% (inactive). In addition, the growth in the test on NCI-H522 lung was -91.2% (active) and 23.4% (inactive); with A549/ATCC NSCLC, -86.1% (active) and 54.4% (inactive); in the test on 786-0 renal it was -33.7% (active) and 61.9% (inactive); with COLO 205 colon, -100% (active) and 33.1% (inactive); with DU-145 prostate, -100% (active) and 69.4% (inactive); with K-562 leukemia, 35.5% (inactive). Also, the growth with MALME-3M melanoma was -70.3% (active) and 43.8% (inactive); in the test with MDA-MB-231 breast, -82.5% (active) and 47.1% (inactive); with RXF 393 renal, -58.4% (active) and -49.8% (active); in the test with SF-268 CNS, -92.9% (active) and 38% (inactive); in the test with SF-295 CNS it was -90.6% (active); with SF-539 CNS, -91.3% (active) and 71.2% (inactive). In addition, the growth is 25.2% (inactive) and 28.7% (inactive) with UACC-257 melanoma; -62.6% (active) and -17.7% (active) in the test with M14 melanoma.

Take `COC(=O)N/N=C/c1c[n+]([O-])c2ccccc2[n+]1[O-]`: the growth in the test on NCI-H23 lung is 98.6% (inactive); in the test with NCI-H226 lung, 109% (inactive); in the test on NCI-H322M lung, 98.3% (inactive); in the test on HOP-62 NSCLC it was 22.7% (inactive); in the test on NCI-H460 lung, 105% (inactive); in the test on HOP-92 NSCLC, 96.5% (inactive). In addition, the growth was 92.9% (inactive) in the test on NCI-H522 lung; 93.1% (inactive) with A549/ATCC NSCLC; 93.8% (inactive) with 786-0 renal; -45.4% (active) with COLO 205 colon; 114% (inactive) with DU-145 prostate; 103% (inactive) with K-562 leukemia. For the same molecule, the growth is 108% (inactive) in the test on MALME-3M melanoma; 110% (inactive) with MDA-MB-231 breast; 125% (inactive) in the test on RXF 393 renal; 106% (inactive) in the test with SF-268 CNS; 93.4% (inactive) in the test with SF-295 CNS; 101% (inactive) with SF-539 CNS. For the same molecule, the figures for the growth in the test with UACC-257 melanoma and with M14 melanoma were 95.1% (inactive) and 106% (inactive), respectively.

Turning to `O=C(Nc1ncc(Cc2cccc(C(F)(F)F)c2)s1)c1ccc2c(c1)OCCO2`, the growth with NCI-H23 lung is 31.2% (inactive); in the test with NCI-H226 lung, 21.3% (inactive); in the test on NCI-H322M lung, 54.1% (inactive); in the test with HOP-62 NSCLC, 25.2% (inactive); with NCI-H460 lung, 6.46% (active); in the test with HOP-92 NSCLC, 51.3% (inactive). The growth was 8.7% (active) in the test on NCI-H522 lung; 17.2% (inactive) with A549/ATCC NSCLC; 39.9% (inactive) in the test on 786-0 renal; -7.82% (active) in the test with COLO 205 colon; 15.1% (inactive) in the test with DU-145 prostate; 8.17% (active) with K-562 leukemia. For the same molecule, the growth in the test with MALME-3M melanoma was 50.1% (inactive); in the test on MDA-MB-231 breast, 30.2% (inactive); with RXF 393 renal it was 19.6% (inactive); in the test with SF-268 CNS, 38.3% (inactive); in the test on SF-295 CNS it was 8.97% (active); in the test with SF-539 CNS, -0.654% (active). In addition, the results for the growth with UACC-257 melanoma and in the test on M14 melanoma were 45.5% (inactive) and 21.6% (inactive), respectively.

For the molecule `COc1cc2nc3cc([N+](=O)[O-])ccc3c(NCCNCC(C)(C)O)c2cc1OC`, the growth is -34.1% (active) in the test with NCI-H23 lung; -4.58% (active) in the test on NCI-H226 lung; -3.78% (active) in the test with NCI-H322M lung; -23% (active) in the test with HOP-62 NSCLC; -38.7% (active) in the test on NCI-H460 lung; -45.6% (active) with HOP-92 NSCLC. In addition, the growth in the test with NCI-H522 lung was -40.3% (active); with A549/ATCC NSCLC it was -9.76% (active); with 786-0 renal, 2.27% (active); with COLO 205 colon, -70.1% (active); in the test on DU-145 prostate, -8.55% (active); in the test with K-562 leukemia, 1.28% (active). Moreover, the growth was -74.4% (active) in the test on MALME-3M melanoma; -28.5% (active) in the test on MDA-MB-231 breast; -47.3% (active) in the test with RXF 393 renal; -10.8% (active) in the test with SF-268 CNS; 16.4% (inactive) in the test on SF-295 CNS; -20.8% (active) in the test on SF-539 CNS. In addition, the growth was -61.8% (active) with UACC-257 melanoma and -75.7% (active) in the test on M14 melanoma.

`Cc1c(O)c(O)cc2c3c(oc12)CC(c1ccc2c(c1)OCO2)CC3=O` (stereo not given): the growth with NCI-H23 lung is 83.4% (inactive); with NCI-H226 lung it was 81.2% (inactive); in the test on NCI-H322M lung it was 90.1% (inactive); in the test on HOP-62 NSCLC, 75.2% (inactive); in the test on NCI-H460 lung, 93.7% (inactive); in the test on HOP-92 NSCLC, -37.4% (active). In addition, the growth with NCI-H522 lung is 53.3% (inactive); in the test with A549/ATCC NSCLC it was 93.8% (inactive); with 786-0 renal, 100% (inactive); in the test with COLO 205 colon, 103% (inactive); with DU-145 prostate, 97.7% (inactive); in the test on K-562 leukemia, 82.1% (inactive). The growth in the test with MALME-3M melanoma was 105% (inactive); with MDA-MB-231 breast it was 76.9% (inactive); with RXF 393 renal it was 115% (inactive); with SF-268 CNS, 83.3% (inactive); in the test on SF-295 CNS, 106% (inactive); with SF-539 CNS, 81.8% (inactive). In addition, the values for the growth in the test on UACC-257 melanoma and in the test with M14 melanoma were 94.7% (inactive) and 84% (inactive), respectively.

Consider `CCOC(=O)c1cc2c(n1Cc1cc(OC)cc(OC)c1Br)-c1nc(NC(C)=O)sc1CCC2`, for which the growth with NCI-H23 lung is 73.2% (inactive); in the test with NCI-H226 lung it was 71.3% (inactive); in the test on NCI-H322M lung, 80.2% (inactive); with HOP-62 NSCLC, 80.4% (inactive); in the test with NCI-H460 lung it was 82.2% (inactive); with HOP-92 NSCLC it was 46.6% (inactive). Besides, the growth in the test with NCI-H522 lung was 53.5% (inactive); in the test on A549/ATCC NSCLC it was 42.8% (inactive); in the test on 786-0 renal it was 78% (inactive); in the test on COLO 205 colon, 82.2% (inactive); with DU-145 prostate it was 89.3% (inactive); with K-562 leukemia it was 81.4% (inactive). Besides, the growth in the test on MALME-3M melanoma is 122% (inactive); in the test on MDA-MB-231 breast, 74.7% (inactive); in the test with RXF 393 renal, 61% (inactive); in the test on SF-268 CNS it was 67.1% (inactive); in the test with SF-295 CNS it was 76.4% (inactive); with SF-539 CNS, 85.6% (inactive). The results for the growth in the test with UACC-257 melanoma and in the test with M14 melanoma were 53% (inactive) and 84.9% (inactive), respectively.
